Assay results from PubChem BioAssay AID1159580 (chemical genetic matrix, 2015).
Where “and” joins values, the source holds several entries; their conditions need not be identical. Identical values can stand only once. About 2,000 (36%) of roughly 5,500 compounds were called active. Roughly 18% stayed inconclusive and do not appear here. Rule as the data show it: active = normalized growth mostly below about 0.91 (no sharp cut-off); inconclusive = no clear call, values can overlap the other calls; inactive = mostly above about 0.92. Some of the results follow.

Assay: chemical genetic growth profiling, strain panel (AID 1159580);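 also: tested at 20 µM; growth read once vehicle control cultures reached saturation at 30 °C; 1 = growth at the plate median or of vehicle wells; lower values mean less growth of the strain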
Details: growth OD

Measured: normalized growth

CC(N)C(=O)OC(C)(C)Cc1ccc(Cl)cc1 (stereo unspecified)
inactive: S. cerevisiae deletion strains, locus YJR075W, strain HOC1, active compounds read low 0.986 and 1 | S. cerevisiae deletion strains, locus YKL009W, strain mrt4, active compounds read low 0.922 | S. cerevisiae deletion strains, locus YKL068W, active compounds read low 0.992 | S. cerevisiae deletion strains, locus YKL085W, strain MDH1 (second series), active compounds read low 0.98 | S. cerevisiae deletion strains, locus YKL085W, strain MDH1, active compounds read low 0.98 | S. cerevisiae deletion strains, locus YKL160W, strain elf1, active compounds read low 1.02 | S. cerevisiae deletion strains, locus YKL190W, strain CNB1, active compounds read low 0.989 | S. cerevisiae deletion strains, locus YKR001C, strain vps1, active compounds read low 1.03 | S. cerevisiae deletion strains, locus YKR026C, strain gcn3, active compounds read low 0.998 | S. cerevisiae deletion strains, locus YKR091W, strain srl3, active compounds read low 1.01 | S. cerevisiae deletion strains, locus YLL001W, strain dnm1, active compounds read low 0.977 | S. cerevisiae deletion strains, locus YLL026W, active compounds read low 1.01 | S. cerevisiae deletion strains, locus YLL041C, strain sdh2, active compounds read low 1.02 | S. cerevisiae deletion strains, locus YLR027C, strain aat2, active compounds read low 1.01 | S. cerevisiae deletion strains, locus YLR039C, strain RIC1, active compounds read low 1.03 | S. cerevisiae deletion strains, locus YLR058C, strain SHM2, active compounds read low 0.97 | S. cerevisiae deletion strains, locus YLR102C, strain apc9, active compounds read low 0.995 | S. cerevisiae deletion strains, locus YLR113W, strain HOG1, active compounds read low 1.01 | S. cerevisiae deletion strains, locus YLR221C, strain rsa3, active compounds read low 1.02 | S. cerevisiae deletion strains, locus YLR258W, strain gsy2, active compounds read low 1.02 | S. cerevisiae deletion strains, locus YLR262C, strain YPT6 (second series), active compounds read low 1.06 | S. cerevisiae deletion strains, locus YLR262C, strain YPT6, active compounds read low 0.986 | S. cerevisiae deletion strains, locus YLR268W, strain sec22, active compounds read low 1.07 | S. cerevisiae deletion strains, locus YLR320W, strain mms22, active compounds read low 1.04 | S. cerevisiae deletion strains, locus YLR330W, strain CHS5, active compounds read low 0.988 | S. cerevisiae deletion strains, locus YLR342W, strain FKS1 (second series), active compounds read low 0.928 | S. cerevisiae deletion strains, locus YLR342W, strain FKS1, active compounds read low 1.02 | S. cerevisiae deletion strains, locus YLR357W, strain rsc2, active compounds read low 1.03 | S. cerevisiae deletion strains, locus YLR370C, strain arc18, active compounds read low 1.01 | S. cerevisiae deletion strains, locus YLR371W, strain rom2, active compounds read low 0.986 | S. cerevisiae deletion strains, locus YLR384C, strain iki3, active compounds read low 1.01 | S. cerevisiae deletion strains, locus YLR418C, strain cdc73, active compounds read low 0.983 | S. cerevisiae deletion strains, locus YML016C, strain PPZ1, active compounds read low 0.984 | S. cerevisiae deletion strains, locus YML032C, strain rad52, active compounds read low 0.982 | S. cerevisiae deletion strains, locus YML120C, strain ndi1, active compounds read low 1.02 | S. cerevisiae deletion strains, locus YML124C, strain tub3, active compounds read low 0.985 | S. cerevisiae deletion strains, locus YMR058W, strain fet3, active compounds read low 1.03 | S. cerevisiae deletion strains, locus YMR078C, strain ctf18, active compounds read low 0.98 | S. cerevisiae deletion strains, locus YMR125W, strain sto1, active compounds read low 1.01 | S. cerevisiae deletion strains, locus YMR129W, active compounds read low 1.02 | S. cerevisiae deletion strains, locus YMR205C, strain PFK2, active compounds read low 1.02 | S. cerevisiae deletion strains, locus YMR223W, strain ubp8, active compounds read low 0.94 | S. cerevisiae deletion strains, locus YMR231W, strain pep5, active compounds read low 1.02 | S. cerevisiae deletion strains, locus YMR263W, strain SAP30, active compounds read low 0.984 and 1.02 | S. cerevisiae deletion strains, locus YMR307W, strain GAS1, active compounds read low 1.04 | S. cerevisiae deletion strains, locus YNL067W, strain RPL9B, active compounds read low 0.996 | S. cerevisiae deletion strains, locus YNL071W, strain lat1, active compounds read low 1.02 | S. cerevisiae deletion strains, locus YNL128W, strain TEP1, active compounds read low 0.975 and 1.02 | S. cerevisiae deletion strains, locus YNL153C, strain GIM3, active compounds read low 0.992 | S. cerevisiae deletion strains, locus YNL175C, strain NOP13, active compounds read low 1.04 | S. cerevisiae deletion strains, locus YNL183C, strain NPR1, active compounds read low 0.982 | S. cerevisiae deletion strains, locus YNL197C, strain WHI3, active compounds read low 1.09 | S. cerevisiae deletion strains, locus YNL209W, strain ssb2, active compounds read low 1.02 | S. cerevisiae deletion strains, locus YNL224C, strain SQS1, active compounds read low 1.05 | S. cerevisiae deletion strains, locus YNL233W, strain BNI4, active compounds read low 0.983 | S. cerevisiae deletion strains, locus YNL248C, strain rpa49, active compounds read low 1.02 | S. cerevisiae deletion strains, locus YNL250W, strain rad50, active compounds read low 0.975 | S. cerevisiae deletion strains, locus YNL271C, strain bni1, active compounds read low 1 | S. cerevisiae deletion strains, locus YNL298W, strain CLA4, active compounds read low 0.981 | S. cerevisiae deletion strains, locus YNL307C, strain MCK1, active compounds read low 0.972 | S. cerevisiae deletion strains, locus YNL322C, strain KRE1 (second series), active compounds read low 1.01 | S. cerevisiae deletion strains, locus YNL322C, strain KRE1, active compounds read low 0.986 | S. cerevisiae deletion strains, locus YNR049C, strain mso1, active compounds read low 1.01 | S. cerevisiae deletion strains, locus YNR052C, strain pop2, active compounds read low 0.986 | S. cerevisiae deletion strains, locus YOL006C, strain TOP1, active compounds read low 1.05 | S. cerevisiae deletion strains, locus YOL012C, strain htz1 1 | S. cerevisiae deletion strains, locus YOL147C, strain pex11, active compounds read low 0.988 | S. cerevisiae deletion strains, locus YOR001W, strain rrp6, active compounds read low 1.06 | S. cerevisiae deletion strains, locus YOR061W, strain CKA2, active compounds read low 0.975 | S. cerevisiae deletion strains, locus YOR069W, strain VPS5, active compounds read low 0.981 | S. cerevisiae deletion strains, locus YOR070C, strain gyp1, active compounds read low 1.02 | S. cerevisiae deletion strains, locus YOR080W, strain dia2, active compounds read low 1.03 | S. cerevisiae deletion strains, locus YOR083W, strain WHI5 (second series), active compounds read low 1.04 | S. cerevisiae deletion strains, locus YOR083W, strain WHI5, active compounds read low 1.01 | S. cerevisiae deletion strains, locus YOR106W, strain vam3, active compounds read low 1.07 | S. cerevisiae deletion strains, locus YOR136W, strain idh2, active compounds read low 0.977 | S. cerevisiae deletion strains, locus YOR144C, strain elg1, active compounds read low 0.988 | S. cerevisiae deletion strains, locus YOR184W, strain ser1, active compounds read low 0.993 | S. cerevisiae deletion strains, locus YOR231W, strain MKK1, active compounds read low 1.02 | S. cerevisiae deletion strains, locus YOR265W, strain rbl2, active compounds read low 1.01 | S. cerevisiae deletion strains, locus YOR270C, strain vph1, active compounds read low 1.09 | S. cerevisiae deletion strains, locus YOR290C, strain snf2, active compounds read low 1.02 | S. cerevisiae deletion strains, locus YOR316C, strain cot1, active compounds read low 0.99 | S. cerevisiae deletion strains, locus YPL051W, strain arl3, active compounds read low 1.02 | S. cerevisiae deletion strains, locus YPL055C, strain LGE1, active compounds read low 0.937 and 1.01 | S. cerevisiae deletion strains, locus YPL078C, strain atp4, active compounds read low 1.01 | S. cerevisiae deletion strains, locus YPL106C, strain sse1, active compounds read low 1.07 | S. cerevisiae deletion strains, locus YPL240C, strain hsp82, active compounds read low 0.977 | S. cerevisiae deletion strains, locus YPL241C, strain CIN2, active compounds read low 0.994 and 1.01 | S. cerevisiae deletion strains, locus YPL256C, strain CLN2, active compounds read low 1.03 | S. cerevisiae deletion strains, locus YPR119W, strain clb2, active compounds read low 0.989 | S. cerevisiae deletion strains, locus YPR141C, strain kar3, active compounds read low 0.974 | S. cerevisiae deletion strains, locus YPR163C, strain tif3, active compounds read low 0.993 | S. cerevisiae deletion strains, locus YPR167C, strain met16, active compounds read low 0.993 | S. cerevisiae deletion strains, strain wtn01, active compounds read low 0.995 | S. cerevisiae strains, strain wild type, active compounds read low 0.982
